# Screens as filed in PubChem.
# An excerpt weighted towards active compounds, which were near 6.8% of everything screened.
# NADH enzymes: inhibitors of PK/LDH coupling enzymes, profiling panel, artefact control, biochemical, MLSMR library; coupled PK/LDH NADH assays, four targets; IC50, µM (top dose mostly 10 µM); actives 0.02% (n = 65,000);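 active means single-dose screening hits from any of four coupled enzyme assays that gave an IC50 when retested across doses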;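 further: the DPM-DC format reads NADH fluorescence rather than 340 nm absorbance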
# Fluor 339 460: intrinsic fluorescence of library compounds, ex339/em460 – biochemical, MLSMR library, data from DPM-DC assay, artefact control, profiling panel; compound autofluorescence, ex339/em460 nm, NADH buffer; stronger effect = higher value; 1 = no-compound wells, NADH background; fluorescence fold increase at 10 µM; actives 5.5% (n = 65,000);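 active means at 10 µM, mean starting fluorescence two-fold or more over control wells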;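 further: signal is the first read of a kinetic run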
# PMK inhibit: S. pneumoniae PMK inhibitors, primary screen, biochemical, mevalonate pathway, pilot trial included; AID 539, 2006; inhibition, % at 10 µM; purified PMK, PK/LDH-coupled NADH absorbance 340 nm; actives 0.49% (n = 65,000); phosphomevalonate kinase (Streptococcus pneumoniae D39);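 active means top-ranked compounds by inhibition in the single 10 µM screen, taking a fixed number of the strongest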
# DPM-DC inhibit: S. pneumoniae DPM-DC inhibitors, primary screen, biochemical, PK/LDH-coupled NADH fluorescence. diphosphomevalonate decarboxylase (Streptococcus pneumoniae D39). purified DPM-DC. calls only at 10 µM. actives 0.49% (n = 65,000). AID 556, 2006;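 active means the 320 compounds with the highest percent inhibition in the single-dose primary screen, excluding strongly autofluorescent ones, cut at about 32% in these data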;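 further: kinetic rate of NADH fluorescence loss reporting ADP formed by the decarboxylase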
# MK inhibit: S. pneumoniae MK inhibitors, primary screen, biochemical, PK/LDH-coupled NADH absorbance; mevalonate kinase [Streptococcus pneumoniae D39]; purified MK, PK/LDH-coupled NADH absorbance 340 nm; inhibition, % at 10 µM; actives 0.48% (n = 65,000); AID 555, 2006;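 active means ranked among the strongest by inhibition in the single 10 µM screen, a fixed top-ranked set picked for dose follow-up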
# A340 absorber: compound light absorbance at 340 nm, profiling panel, artefact control, biochemical, MLSMR library, data from PS, PMK, MK assays; compound absorbance at 340 nm, fold over control; fold change at 10 µM; 65,000 tested, under 10 active; AID 708, 2007;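 active means at 10 µM dose, initial 340 nm absorbance at least 2 fold that of control wells; inactive means change under 2 fold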;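 further: initial absorbance extrapolated from kinetic A340 decline of NADH oxidation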
# Hits are given with their value; n = inactive; x = no result given; + = active, no number.
SMILES,NADH enzymes,Fluor 339 460,PMK inhibit,DPM-DC inhibit,MK inhibit,A340 absorber
C=CCn1cc(C(=O)NCCCOC)c(=O)c2cc(S(=O)(=O)N3CCC(C)CC3)ccc21,n,n,n,n,n,n
Cc1onc(-c2c(Cl)cccc2Cl)c1C(=O)Nc1ccc2c(c1)OCO2,n,n,28,n,n,n
O=C(Nc1nnc(-c2cccs2)o1)c1cccc(C(F)(F)F)c1,n,n,n,n,n,n
O=c1[nH]cnc2nc(-c3ccccc3)c(-c3ccccc3)nc12,n,5.12,n,x,n,n
COc1ccccc1-n1c(SCC(=O)Nc2ccccc2C)nc(O)cc1=O,n,n,n,n,n,n
CCCCn1c(NC(=O)c2ccc(F)cc2)c(C#N)c2nc3ccccc3nc21,n,5.01,n,x,n,n
COc1cc2c(C#N)c(N3CCCCC3)nc(N)c2c(N)n1,n,5.11,n,x,n,n
CC(=O)NC(Cc1c[nH]c2ccccc12)C(=O)NCc1ccc2c(c1)OCO2 (centres undefined),n,n,n,n,n,n
N#CCCn1c2ccccc2c2nc3ccccc3nc21,n,n,n,n,n,n
CCOC(=O)c1cc(-c2ccncc2)nc2c1c(C)nn2-c1ccccn1,n,n,n,n,n,n
c1ccc(CSc2nnc3c(n2)OC(c2ccco2)Nc2ccccc2-3)cc1 (centres undefined),n,n,n,n,n,n
CCC(=O)Nc1c(C)cc(C)cc1Cl,n,n,n,n,n,n
CCOC(=O)N1CCN(C(=O)CSc2nnc(Cn3c(=O)sc4ccccc43)n2C)CC1,n,n,n,n,n,n
O=C(CSc1ccc2nnc(-c3ccccc3)n2n1)NCC1CCCO1 (centres undefined),n,2.2,n,n,n,n
CCc1ccc2[nH]c(=O)c(CN(Cc3ccccc3OC)Cc3nnnn3Cc3ccco3)cc2c1,n,n,n,n,n,n
COc1ccc(-c2nc(C#N)c(NCCN(C)C)o2)cc1,n,2.1,n,x,n,n
COc1ccc(OC)c(C2C3CN(C(C)C)CC=C3C(C#N)=C(N)C2(C#N)C#N)c1 (centres undefined),n,n,n,n,n,n
O=C(O)c1ccccc1NCc1ccncc1,n,2,n,n,n,n
Cc1nn(C)c(C)c1CN(C)C(=O)c1cc2nc(-c3ccco3)cc(C(F)(F)F)n2n1,n,2.5,n,n,n,n
CCN(CC)C(=O)Oc1ccc2c(=O)c(-c3ccc(OC)cc3)c(C)oc2c1,n,n,n,n,n,n
O=C(c1ccc2c(c1)OCCO2)C1CCN(C(=O)c2ccc(F)cc2)CC1,n,n,n,n,n,n
O=C(Nc1ccc2c(c1)CCC2)C1COc2ccccc2O1 (centres undefined),n,2.11,n,n,n,n
COc1ccccc1N1C(=O)N(C(C)=O)C2C1Nc1ccccc1N2C (centres undefined),n,n,n,n,n,n
O=C(Nc1cnn(Cc2ccccc2)c1)c1cc2nc(-c3ccco3)cc(C(F)(F)F)n2n1,n,3.3,n,x,n,n
O=C(O)c1c[nH]ccc1=O,n,n,n,n,n,n
SMILES,NADH enzymes,Fluor 339 460,PMK inhibit,DPM-DC inhibit,MK inhibit,A340 absorber
O=C(Nc1cccc(-c2cn3cccnc3n2)c1)c1ccc2c(c1)OCO2,n,5.3,n,x,n,n
Cc1ccc(CNC(=O)c2cc3c(=O)n4ccccc4nc3n(CC3CCCO3)c2=N)cc1 (centres undefined),n,2.4,n,x,n,n
COC(=O)c1c(-c2ccc(F)cc2)csc1NC(=O)c1ccco1,n,2,n,n,n,n
CCOC(=O)C1CCN(c2nc3cc(OC)ccc3cc2C#N)CC1,n,2.1,n,n,n,n
COc1ccc(C2C(=O)N(C3CCCCC3)CC(=O)N2CCc2ccccc2)cc1OC (centres undefined),n,n,26,n,n,n
O=C(O)c1[nH]c2ccccc2c1NS(=O)(=O)Cc1ccccc1,n,2.41,n,n,n,n
Cc1cc2oc(=O)cc(COC(=O)c3cccc(N(C)C)c3)c2cc1C,n,2.1,n,x,n,n
CC1Cc2nc(SCC(=O)Nc3ccc4c(c3)OCO4)n(CCc3ccccc3)c(=O)c2S1 (centres undefined),n,n,n,+,n,n
COc1c(F)c(F)c(C(=O)Nc2ccc(NC(=O)c3ccco3)cc2)c(F)c1F,n,n,n,n,n,n
Cc1ccc(NC(=O)c2cc(N3CCOCC3)nc3ccccc23)cc1,n,n,n,n,n,n
Cc1ccc(-c2noc(CCC(=O)NCCCN3CCN(c4cccc(Cl)c4)CC3)n2)cc1,n,n,n,n,n,n
N#Cc1c(-c2ccco2)c2c([nH]c1=S)CCCC2,n,n,n,n,n,n
CCC(C(=O)Nc1ccccc1OC)n1c(C(=O)OC)cc2ccsc21 (centres undefined),n,n,n,n,n,n
O=C(CSc1nc(-c2ccco2)cc(C(F)(F)F)n1)NC1CCCC1,n,n,n,n,n,n
O=C(CSc1nc2ccccc2n1CC(=O)N1CCCC1)N1CCN(C(=O)c2ccco2)CC1,n,n,n,n,n,n
CS(=O)(=O)N1CCN(C(=O)CCC2CCCC2)CC1,n,n,33,n,n,n
N#Cc1nc(-c2ccccc2F)oc1NC1CCCCC1,n,2.1,n,x,n,n
CCCc1cc(NCCN2CCOCC2)n2c(nc3ccccc32)c1C#N,n,2.3,n,x,n,n
CCOc1ccc(C(=O)N2CCN(Cc3ccccc3)CC2)cc1,n,n,n,n,n,n
Cc1ccc(-n2nnc3c(=O)n(CC(=O)N4CCOCC4)cnc32)cc1,n,n,n,n,n,n
O=S(=O)(Nc1cccc2ncccc12)c1cccs1,n,n,n,+,n,n
O=C(Nc1ccon1)c1cccc(C(F)(F)F)c1,n,n,n,n,n,n
Cn1c(N)c(C(=O)COC(=O)C2(c3cccc(F)c3)CCCC2)c(=O)n(C)c1=O,n,n,n,n,n,n
CCN1CCN(C(c2cc3cc4c(cc3[nH]c2=O)OCO4)c2nnnn2C(C)(C)CC)CC1 (centres undefined),n,4,n,x,n,n
CN1CCN(C(=O)c2cc3c(ccc4ccccc43)oc2=O)CC1,n,3.9,n,x,n,n
CCOC(=O)Cn1c(=O)c2c(nc3n2CCN3c2ccc(C)cc2)n(C)c1=O,n,n,n,n,n,n
